Source: PubChem
This is a sample that favours compounds with a hit; in the whole collection about 12% have one here.
HP1b chromo inh: inhibitors of HP1-beta chromodomain binding to methylated histone tails; AID 540317; Potency, µM (top dose mostly 114 µM), for the others: top-dose activity change, negative = inhibition, hits mostly inhibitors; AlphaScreen HP1-beta / biotin-H3K9me3 peptide binding; actives 0.56% (n = 390,000); note: potency is the fitted concentration of half-maximal effect; nearly all actives have a fitted effect of over 70% in size
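AlphaScreen: HP1-beta (50 nM) preformed 30 min with biotin-H3(1-18)K9me3 peptide (50 nM) in PBS pH 7.4, 0.01% Tween-20. Compound added for 30 min at RT, then streptavidin donor/nickel chelate acceptor beads (10 ug/mL) for 30 min.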
G9a block: inhibitors of human histone lysine methyltransferase G9a; Q96KQ7; G9a H3K9 monomethylation, AlphaScreen, 2 h; Potency, µM (series often up to 102 µM), for the others: at the top dose activity, negative = inhibition, actives largely listed as inhibitors; actives 8.8% (n = 350,000); AID 504332; note: potency is the fitted concentration of half-maximal effect; % is set by controls: 0 for no effect and ±100 for the full control effect; nearly all actives have a fitted effect of over 75% in size
Target sequence (Q96KQ7 913-1193 limits assumed): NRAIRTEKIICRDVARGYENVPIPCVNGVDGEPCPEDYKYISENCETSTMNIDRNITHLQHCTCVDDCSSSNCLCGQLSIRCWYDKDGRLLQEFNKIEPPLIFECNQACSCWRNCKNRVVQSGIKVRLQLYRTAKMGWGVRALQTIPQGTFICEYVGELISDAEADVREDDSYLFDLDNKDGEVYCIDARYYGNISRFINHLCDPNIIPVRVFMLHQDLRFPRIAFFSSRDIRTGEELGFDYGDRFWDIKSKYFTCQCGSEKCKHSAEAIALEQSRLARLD
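G9a (20 nM) was preincubated 15 min with compound, then reacted 2 h at room temperature with 500 nM biotin-H3K9 peptide and 20 µM SAM. Monomethyl-H3K9 detected by AlphaScreen using anti-H3K9me1 antibody.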
PI5P4Ka inh: blocks human PI5P4K alpha kinase activity. PI5P4Kalpha enzyme, ADP-Glo luminescence, 60 min; hits give low values. max response, %. actives 1.2% (n = 330,000); active = max response of -50% or lower; inconclusive = between -30% and -50%; inactive = -30% or higher; note: value at the top dose of about 77 µM; % is set by controls: 0 for no effect and ±100 for the full control effect
Target sequence (P48426 whole entry, looked up): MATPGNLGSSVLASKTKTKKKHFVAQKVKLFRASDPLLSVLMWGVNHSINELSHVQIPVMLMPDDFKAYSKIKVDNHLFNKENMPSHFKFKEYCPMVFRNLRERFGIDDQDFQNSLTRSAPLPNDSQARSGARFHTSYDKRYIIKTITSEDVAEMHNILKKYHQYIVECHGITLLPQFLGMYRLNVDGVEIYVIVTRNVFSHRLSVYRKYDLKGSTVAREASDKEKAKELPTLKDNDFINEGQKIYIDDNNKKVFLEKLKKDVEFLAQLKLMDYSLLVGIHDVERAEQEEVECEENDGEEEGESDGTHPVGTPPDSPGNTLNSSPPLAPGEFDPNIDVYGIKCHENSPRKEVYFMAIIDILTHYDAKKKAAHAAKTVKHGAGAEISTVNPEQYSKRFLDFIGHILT
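Enzyme plus substrate dispensed, test compounds pinned in, then ATP (5 microM final) added. After 60 min at RT, ADP-Glo reagent 1 for 45 min and reagent 2 for 30 min preceded luminescence imaging.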
JMJD2A Tudor inh: blocks the human JMJD2A Tudor domain. O75164. AlphaScreen JMJD2A-Tudor / H3K4me3 peptide binding. Potency, µM (series often up to 114 µM), inactives show top-dose activity change, negative = inhibition, most hits filed as inhibitors. actives 4.4% (n = 390,000). AID 504339; note: potency is the fitted concentration of half-maximal effect; % is set by controls: 0 for no effect and ±100 for the full control effect; nearly all actives have a fitted effect of over 50% in size
PLK1 PBD inh: blocks phosphopeptide binding to human PLK1 polo-box domain. P53350. Plk1 PBD binding of FITC phosphopeptide, fluorescence polarization. Potency, µM, for the others: max response, negative = inhibition, usual class: inhibitors. actives 2.8% (n = 360,000). AID 720504; note: potency is the fitted concentration of half-maximal effect; series mostly up to about 57 µM; % is set by controls: 0 for no effect and ±100 for the full control effect; nearly all actives have a fitted effect of over 65% in size
BAZ2B block: BAZ2B (human) inhibition | Q9UIF8 | AlphaScreen BAZ2B-H3K14Ac peptide displacement | Potency, µM (doses to about 114 µM), inactives show at the highest dose activity change, negative = inhibition, usual class: inhibitors | actives 4.4% (n = 360,000) | AID 504333; note: potency is the fitted concentration of half-maximal effect; % is set by controls: 0 for no effect and ±100 for the full control effect; nearly all actives have a fitted effect of over 60% in size
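Complex of BAZ2B and biotin-H3K14Ac (50 nM apiece) forms over 30 min at RT, then faces library compounds up to 110 uM for another 30 min; AlphaScreen beads added, 20 min dark incubation, luminescence read.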
* marks the source's active call; other numbers are inactive results; ? = inconclusive; · = not tested or not shown; [ ] = remark or other dose. Unless noted, calls come from the whole dose curve; as a rule, active = well fitted curve in the direction sought with a large enough effect; inconclusive = small, poorly fitted or top-dose-only effect, or another doubt; inactive = no such curve, though single readings can be large; an effect the other way counts as inactive or inconclusive.

SMILES	HP1b chromo inh	G9a block	PI5P4Ka inh	JMJD2A Tudor inh	PLK1 PBD inh	BAZ2B block
COc1ccc2c(c1)c1c(c(=O)n(-c3ccccc3C)c(=O)n1CC(N)=O)n2C	27%	-18%[59 µM]	·	1%	·	-12%
CC1(C)N(O)CC(c2cccs2)=[N+]1[O-]	-23%	-36%[12.7 µM]	·	28µM*	-6%	50µM*
OCCCNC(=S)Nc1ccc2nccnc2c1	44%	·	0	-14%	-23%	-13%
CC1CCCC(C)N1/N=C/c1ccc(N(C)C)cc1 (configuration not stated)	-10%	40µM*	0	-30%	-3%	-27%
Cc1cc(SCC(N)=O)nc(SCC(=O)c2ccccc2)n1	69%	28µM*	-1	-4%[57.1 µM]	?	2%
O=C(CC(=O)Nc1ccccc1F)Nc1ccc2nc3n(c(=O)c2c1)CCCCC3	23%	-7%[59 µM]	·	-6%	·	-11%
CC(C)Cc1ccc(CN2CCCC(NC(=O)CCN3CCCO3)C2)cc1 (configuration not stated)	11%	79µM*	11	-25%	-11%	-32%
CN(C)[C@@H]1C(=O)C(C(=O)NCN2CCCC2)=C(O)[C@@]2(O)C(=O)C3=C(O)c4c(O)cccc4[C@@](C)(O)C3CC12 (some centres not stated)	·	3.2µM*	·	·	·	1.3µM*
COc1cccc(C(=O)N2CCN(Cc3ccccc3[N+](=O)[O-])CC2)c1	?	11µM*	1	22µM*	-15%	?
C=C1N[C@]2(C(=O)COC(C)=O)[C@@H](C[C@H]3[C@@H]4CCC5=CC(=O)C=C[C@]5(C)[C@H]4[C@@H](O)C[C@@]32C)O1	·	-2%[12.7 µM]	·	·	·	·
O=C(Oc1coc(CSc2ncccn2)cc1=O)c1cccc([N+](=O)[O-])c1	41%	56µM*	-4	-22%	?	-39%
CC1CCC2C(C1)Nc1c(C(=O)O)cccc1C2(C)C (configuration not stated)	23%	·	2	-28%	-26%	79µM*
CCc1ccc(N2CC(C(=O)Nc3ccc(S(=O)(=O)N4CCOCC4)cc3)CC2=O)cc1 (configuration not stated)	9%	50µM*	-14	-10%	0%	-11%
COc1cc(C(O)c2nc(-c3cc4ccccc4o3)cs2)ccc1F (configuration not stated)	·	·	22	·	1%	·
N#CCn1c(Cc2ccccc2)nc2ccccc2c1=O	32%	29%[59 µM]	-3	0%	1%	0%
Cn1c(=O)cc(NCc2ccccc2)[nH]c1=O	53%	-26%[2.33 µM]	0	-18%	-13%	14%
O=C(Cn1c(=O)n(Cc2ccc(F)cc2)c(=O)c2sc3ccccc3c21)Nc1ccc(F)cc1F	31%	0%[59 µM]	·	-9%	·	3%
CCOC(=O)N1C(C)CN(/[N+]([O-])=N/Oc2ccc([N+](=O)[O-])cc2[N+](=O)[O-])CC1C (configuration not stated)	34%	·	·	-15%	·	·
COc1cc(-c2nc(S(=O)(=O)c3ccc(Br)cc3)c(N3CCOCC3)o2)cc(OC)c1OC	1%[57 µM]	-28%[59 µM]	·	?	·	-35%
CN(C)c1ccc(N=Nc2ccc(C(=O)O)cc2)cc1	-25%[57 µM]	10µM*	?	25µM*	?	35µM*
Cn1cc(CCNC(=O)CC2C(=O)NCCN2Cc2cccc(Oc3ccccc3)c2)cn1 (configuration not stated)	27%	35µM*	-19	?	?	-33%
O=C(NCc1cccs1)c1ccc(Cl)c(S(=O)(=O)N2CCOCC2)c1	·	·	-14	·	-1%	·
Cc1cc(C)n2c(SCC(=O)NCc3ccc4c(c3)OCO4)nnc2n1	-22%	11µM*	-12	79µM*	24µM*	-1%
COc1ccccc1C(=O)NC1=NC(c2ccc(Br)cc2)CC(=O)N1 (configuration not stated)	14%	8%[59 µM]	·	-17%	·	-4%
CCOc1ccccc1NC(=O)COC(=O)/C=C/c1cccs1	48%	·	1	26%	3%	·
SMILES	HP1b chromo inh	G9a block	PI5P4Ka inh	JMJD2A Tudor inh	PLK1 PBD inh	BAZ2B block
CCOC(=O)c1cnc(SCc2nc(N)nc(Nc3ccc(C)cc3)n2)nc1N	55%	18µM*	6	-15%[11.4 µM]	?	-11%
COc1ccc(C(=O)Nc2ccc(S(=O)(=O)NCc3ccco3)cc2)cc1OC	0%	40µM*	·	?	-7%	-1%
CN(C)c1ccc(/C=C2\N=C(C(C)(C)C)OC2=O)cc1	32%	45µM*	4	1%	?	?
COC(=O)[C@@]12C[C@@H](CC(=O)NCCCN3CCCC3=O)C(=O)N(CCc3ccc(OC)c(OC)c3)C1=CCC(C)(C)C2	·	·	2	·	-21%	·
S=C(NCCCN1CCOCC1)Nc1ccc(-c2nc3ccccc3[nH]2)cc1	-13%	32µM*	1	-19%	24µM*	·
COc1cc2nc(N(C)C)nc(N)c2cc1OC	15%	45µM*	5	-18%	-3%	-17%
CCc1nnc(NC(=O)c2ccc(S(=O)(=O)N(CCOC)CCOC)cc2)o1	42%	4µM*	-2	45µM*	-3%	28µM*
CNc1sc(C(=O)c2ccccc2F)c(N)c1-c1nc2ccccc2s1	?	?	2	50µM*	-1%	40µM*
Cc1c(C)n(C)c2ccc(C(=O)NCCc3ccco3)cc12	?	·	-9	?	-11%	35µM*
NS(=O)(=O)c1ccc(NC(=O)CCCCC(=O)Nc2ccc(S(N)(=O)=O)cc2)cc1	63%	9%	-4	89µM*	-10%	-3%
CC(=O)NC1C(=O)N(CCN2CCOCC2)c2ccc(Br)cc21 (configuration not stated)	?	3.2µM*	-5	8.9µM*	-12%	10µM*
COc1cc(C(=O)n2nc(C)c(Sc3ccc(Cl)cc3)c2C)cc(OC)c1OC	49%	37%[59 µM]	·	34%	·	17%
COc1cc(NC(=O)Nc2cccc(Cl)c2)c(OC)cc1NC(=O)CN1CCCCC1	?	13µM*	18	45µM*	3%	40µM*
COc1cc(/C=N/Nc2nc(=O)[nH]nc2C)cc(OC)c1O	-13%	?	-30	?	21µM*	3%
CCOc1cc(CNCCSc2nnnn2-c2ccccc2)cc(Cl)c1OC	94%	-1%[59 µM]	·	-9%	·	21%
COc1cccc(CNc2ncnc3onc(-c4ccc(F)cc4)c23)c1	31%	1%[59 µM]	·	-13%	·	3%[57.1 µM]
O=C(CSc1cccc[n+]1[O-])Nc1ccccc1C(F)(F)F	28%[57 µM]	·	-3	3%	-11%	·
O=C1N=C(N2CCC(Cc3ccccc3)CC2)S/C1=C/c1cn[nH]c1-c1ccccc1	9%	25%	·	-17%	-3%	-5%
N#Cc1c(N)n(-c2cccc(Cl)c2)c2nc3ccccc3nc12	20%	4%[59 µM]	·	-2%	·	0%
